Whole data set: some 16,000 sequences, median “rpm ratio (pull-down/input)” near 0.94, cut for the highest 2% near 1.7. For the sample, the highest values were picked, then their nearest neighbours and some sequences at random.
molecular target: T1, MBP-FoxP1dN (Mus musculus, UniProt P58462 326-579); assay: PD-seq (MBP pull-down with sequencing); 20 mM Tris-HCl pH 7.5, 100 mM NaCl, 1.5 mM MgCl2, 0.4 uM protein, 0.1 uM dsDNA library, 30 min, room temperature, amylose pull-down; high values mean tight binding; details: protein: recombinant; tags: His6-MBP; chain copies: 2; dsDNA, one strand shown
T1 sequence: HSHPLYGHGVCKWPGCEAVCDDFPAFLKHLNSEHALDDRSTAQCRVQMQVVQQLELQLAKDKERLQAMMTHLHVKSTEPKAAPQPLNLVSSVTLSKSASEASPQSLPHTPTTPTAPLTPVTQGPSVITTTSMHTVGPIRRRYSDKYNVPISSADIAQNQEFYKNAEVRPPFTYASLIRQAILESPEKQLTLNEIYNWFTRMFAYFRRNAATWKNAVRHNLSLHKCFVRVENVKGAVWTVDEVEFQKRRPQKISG
Procedure, shortened: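 Protein and DNA were mixed at 0.4 µM and 0.1 µM and held for 30 min at room temperature in Tris pH 7.5 buffer with NaCl and MgCl2; the protein was a His6-MBP-tagged, N-terminally truncated mouse FoxP3 or FoxP1 fragment from E. coli, and the DNA a Klenow-filled double-stranded degenerate library. Amylose resin captured the complexes, which were washed three times. Binding is read as reads-per-million enrichment of pull-down versus input after Illumina sequencing, with replicates pooled.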

Sequence | binding signal
GATGATTGTTCTCCCAGCTGATGAATTTTTGCATTCGAGTAAACAAATTTTCCTAATCTTTCTGTTCAAGCGCCATCTAC | 1.48 RPM ratio (pull-down/input)
GATGATTGTTCTCCCAGCTGATGAATTTTTTGCATCGAGTAAACAAATTTTCCTAATCTTTCTGTTCAAGCGCCATCTAC | 1.45 RPM ratio (pull-down/input)
GATGATTGTTCTCCCAGCTGATGAATTCTCGTCATCGAGTAAACAAATTTTCCTAATCTTTCTGTTCAAGCGCCATCTAC | 0.998 RPM ratio (pull-down/input)
GATGATTGTTCTCCCAGCTGATGAATTAGTGAGATCGAGTAAACAAATTTTCCTAATCTTTCTGTTCAAGCGCCATCTAC | 0.857 RPM ratio (pull-down/input)
GATGATTGTTCTCCCAGCTGATGAATTATTGGTATCGAGTAAACAAATTTTCCTAATCTTTCTGTTCAAGCGCCATCTAC | 1.55 RPM ratio (pull-down/input)
GATGATTGTTCTCCCAGCTGATGAATTTCAGTTATCGAGTAAACAAATTTTCCTAATCTTTCTGTTCAAGCGCCATCTAC | 1.02 RPM ratio (pull-down/input)
GATGATTGTTCTCCCAGCTGATGAATTCATATTCTCGAGTAAACAAATTTTCCTAATCTTTCTGTTCAAGCGCCATCTAC | 0.83 RPM ratio (pull-down/input)
GATGATTGTTCTCCCAGCTGATGAATTTATTTCCTCGAGTAAACAAATTTTCCTAATCTTTCTGTTCAAGCGCCATCTAC | 1.3 RPM ratio (pull-down/input)
GATGATTGTTCTCCCAGCTGATGAATTTATCCCTTCGAGTAAACAAATTTTCCTAATCTTTCTGTTCAAGCGCCATCTAC | 1.05 RPM ratio (pull-down/input)
GATGATTGTTCTCCCAGCTGATGAATTATTTACATCGAGTAAACAAATTTTCCTAATCTTTCTGTTCAAGCGCCATCTAC | 2.34 RPM ratio (pull-down/input)
GATGATTGTTCTCCCAGCTGATGAATTCCTGTGTTCGAGTAAACAAATTTTCCTAATCTTTCTGTTCAAGCGCCATCTAC | 1.26 RPM ratio (pull-down/input)
GATGATTGTTCTCCCAGCTGATGAATTTCTGTCGTCGAGTAAACAAATTTTCCTAATCTTTCTGTTCAAGCGCCATCTAC | 0.96 RPM ratio (pull-down/input)
GATGATTGTTCTCCCAGCTGATGAATTGATTATTTCGAGTAAACAAATTTTCCTAATCTTTCTGTTCAAGCGCCATCTAC | 1.39 RPM ratio (pull-down/input)
GATGATTGTTCTCCCAGCTGATGAATTAGACGGGTCGAGTAAACAAATTTTCCTAATCTTTCTGTTCAAGCGCCATCTAC | 0.832 RPM ratio (pull-down/input)
GATGATTGTTCTCCCAGCTGATGAATTGCTTATATCGAGTAAACAAATTTTCCTAATCTTTCTGTTCAAGCGCCATCTAC | 1.34 RPM ratio (pull-down/input)
GATGATTGTTCTCCCAGCTGATGAATTTAGTTTATCGAGTAAACAAATTTTCCTAATCTTTCTGTTCAAGCGCCATCTAC | 1.89 RPM ratio (pull-down/input)
GATGATTGTTCTCCCAGCTGATGAATTAAGAGAATCGAGTAAACAAATTTTCCTAATCTTTCTGTTCAAGCGCCATCTAC | 0.949 RPM ratio (pull-down/input)
GATGATTGTTCTCCCAGCTGATGAATTGTTTTGCTCGAGTAAACAAATTTTCCTAATCTTTCTGTTCAAGCGCCATCTAC | 1.95 RPM ratio (pull-down/input)

Sequence | binding signal
GATGATTGTTCTCCCAGCTGATGAATTCGTTCAATCGAGTAAACAAATTTTCCTAATCTTTCTGTTCAAGCGCCATCTAC | 0.909 RPM ratio (pull-down/input)
GATGATTGTTCTCCCAGCTGATGAATTGCTATGTTCGAGTAAACAAATTTTCCTAATCTTTCTGTTCAAGCGCCATCTAC | 1.24 RPM ratio (pull-down/input)
GATGATTGTTCTCCCAGCTGATGAATTTGTGTACTCGAGTAAACAAATTTTCCTAATCTTTCTGTTCAAGCGCCATCTAC | 2.09 RPM ratio (pull-down/input)
GATGATTGTTCTCCCAGCTGATGAATTATTGTGTTCGAGTAAACAAATTTTCCTAATCTTTCTGTTCAAGCGCCATCTAC | 2.1 RPM ratio (pull-down/input)
GATGATTGTTCTCCCAGCTGATGAATTGCCTAGTTCGAGTAAACAAATTTTCCTAATCTTTCTGTTCAAGCGCCATCTAC | 0.959 RPM ratio (pull-down/input)
GATGATTGTTCTCCCAGCTGATGAATTACAAAAATCGAGTAAACAAATTTTCCTAATCTTTCTGTTCAAGCGCCATCTAC | 1.59 RPM ratio (pull-down/input)
GATGATTGTTCTCCCAGCTGATGAATTCCTAGGTTCGAGTAAACAAATTTTCCTAATCTTTCTGTTCAAGCGCCATCTAC | 0.762 RPM ratio (pull-down/input)
GATGATTGTTCTCCCAGCTGATGAATTGTGTGTTTCGAGTAAACAAATTTTCCTAATCTTTCTGTTCAAGCGCCATCTAC | 1.57 RPM ratio (pull-down/input)
GATGATTGTTCTCCCAGCTGATGAATTGACATAATCGAGTAAACAAATTTTCCTAATCTTTCTGTTCAAGCGCCATCTAC | 1.63 RPM ratio (pull-down/input)
GATGATTGTTCTCCCAGCTGATGAATTTGATTGGTCGAGTAAACAAATTTTCCTAATCTTTCTGTTCAAGCGCCATCTAC | 0.963 RPM ratio (pull-down/input)
GATGATTGTTCTCCCAGCTGATGAATTGTTGATGTCGAGTAAACAAATTTTCCTAATCTTTCTGTTCAAGCGCCATCTAC | 2.27 RPM ratio (pull-down/input)
GATGATTGTTCTCCCAGCTGATGAATTGTCGTCGTCGAGTAAACAAATTTTCCTAATCTTTCTGTTCAAGCGCCATCTAC | 1.05 RPM ratio (pull-down/input)
GATGATTGTTCTCCCAGCTGATGAATTGCAGCTATCGAGTAAACAAATTTTCCTAATCTTTCTGTTCAAGCGCCATCTAC | 1.15 RPM ratio (pull-down/input)
GATGATTGTTCTCCCAGCTGATGAATTTCTTTTATCGAGTAAACAAATTTTCCTAATCTTTCTGTTCAAGCGCCATCTAC | 1.03 RPM ratio (pull-down/input)
GATGATTGTTCTCCCAGCTGATGAATTCATTCGGTCGAGTAAACAAATTTTCCTAATCTTTCTGTTCAAGCGCCATCTAC | 0.807 RPM ratio (pull-down/input)
GATGATTGTTCTCCCAGCTGATGAATTACCCATATCGAGTAAACAAATTTTCCTAATCTTTCTGTTCAAGCGCCATCTAC | 1.07 RPM ratio (pull-down/input)
GATGATTGTTCTCCCAGCTGATGAATTCGAGTTATCGAGTAAACAAATTTTCCTAATCTTTCTGTTCAAGCGCCATCTAC | 0.96 RPM ratio (pull-down/input)
GATGATTGTTCTCCCAGCTGATGAATTTCAGTGTTCGAGTAAACAAATTTTCCTAATCTTTCTGTTCAAGCGCCATCTAC | 0.983 RPM ratio (pull-down/input)
